aSyn UTR act – Activators working through SNCA 5'UTR binding (MLPCN). alpha-synuclein 5'UTR reporter, activators screen. AID 1814. hit rate 7.1% among 300,000. activity score, % (tested at 7.5 µM), hits read low; in the data active = activity score below about -60%
Active calls of the source: *. These entries were drawn from the full list.

SMILES | aSyn UTR act
CN(C)c1ccc(N=Nc2ccc(C(=O)O)cc2)cc1 | 64
Clc1ccc(-c2noc(CN3CCCC3)n2)cc1 | -86*
CCn1c(-c2ccccc2)csc1=Nc1ccc(O)cc1 | -139*
Brc1ccc(-c2ccc(/C=N/Nc3nc4ccccc4[nH]3)o2)cc1 | -227*
Cc1cccc(N2CCN(C(=O)CCCOc3ccccc3)CC2)c1C | -86*
Cc1csc(SCC(=O)Nc2nc3ccccc3s2)n1 | -100*
CCCc1cc(=O)n2c([nH]c3ccccc32)c1C#N | -70*
Cc1[nH]c2ccccc2c1-c1nc2ccccc2[nH]1 | -78*
Cc1ccc(-n2ncc3c(NCc4ccco4)ncnc32)cc1C | -183*
COC(=O)c1cc(-c2ccc(C)cc2)n[nH]1 | -106*
COc1ccc(S(=O)(=O)N2CCOCC2)cc1NC(=O)CCNC(=O)c1ccc(Br)cc1 | 77
CCSc1nsc(NC(=O)Nc2cccc(OC)c2)n1 | -140*
O=C(Nc1ccccc1O)c1c(O)c2c([nH]c1=O)CCCC2 | -182*
COc1ccc(S(=O)(=O)Nc2ccc(O)c3ccccc23)cc1 | -68*
C/C(=N\Nc1nc2ccccc2[nH]1)c1ccccn1 | 87
Cc1nc2ccc(NC(=O)Cc3ccccc3F)cc2s1 | -175*
O=C(Nc1ccccc1)Nc1ccc2ccccc2c1 | -141*
CNc1cccc2c1C(=O)c1ccccc1C2=O | -119*
CN(C)c1oc(-c2ccc(OCc3ccccc3)cc2)nc1C#N | -109*
Cc1ccc(-c2cnc(-c3ccncc3)o2)cc1 | -157*
C/C(=N\Nc1cccc([N+](=O)[O-])c1)c1ccccc1O | -166*
COc1ccc(NC(=O)Nc2ccc3nonc3c2)cc1 | -150*
Cn1ccsc1=NC(=O)c1ccc([N+](=O)[O-])o1 | -161*
O=C(N/N=C/c1ccco1)Nc1ccccc1 | -130*
CCCc1ccc2oc(C(=O)N3CCC[C@H]3CO)c(C)c2c1 | -200*
SMILES | aSyn UTR act
C(=C\c1nc(-c2ccccc2)no1)/c1ccccc1 | -154*
CN(N=Nc1cccc([N+](=O)[O-])c1)c1cccc([N+](=O)[O-])c1 | -82*
CC1CCC(NC(=O)c2ccc3nc[nH]c3c2)CC1 (configuration not stated) | -81*
Cc1cccc(OCCn2c(=O)oc3ccc(C)cc32)c1 | -110*
C/C(=N\NC(=O)c1sccc1C)c1ccncc1 | -108*
O=C(OCn1ncc(Cl)c(Cl)c1=O)c1ccc(C(F)(F)F)cc1 | -117*
Cc1ccc(C(=O)Nc2nc3ccccc3c(=O)s2)cc1 | -190*
CCSc1nnc(NC(=O)c2ccccc2)s1 | -94*
Cc1nn(C)c(=O)n1-c1ccc(OCc2ccccc2)cc1 | -104*
CCCNc1nc(-c2ccccc2)c(C(=O)OCC)cc1C#N | 94
COCCSc1nnc(NC(=O)c2ccco2)s1 | -81*
CCOC(=O)C1(Cc2ccc(OC)cc2)CCN(C(=O)c2ccc3[nH]ccc3c2)CC1 | -127*
Cc1ccc(Nc2nc3nonc3[nH]c2=O)cc1Cl | -72*
O=[N+]([O-])c1ccc2nc(-c3ccc(Cl)cc3)n(OCc3ccccc3)c2c1 | -243*
CCOC(=O)c1cnc(NCc2ccccc2)nc1C | -73*
CCn1c(C)nc2cc(NC(=O)Nc3cccc(C(C)=O)c3)ccc21 | -99*
Cc1c2c(nc3ccccc13)CCC(C(C)(C)C)C2 (configuration not stated) | -116*
Cc1ccc(NCCC(=O)c2ccc(Cl)cc2)cc1C | -99*
CCCCOc1ccc(C(=O)N=c2sccn2C)cc1OC | -164*
O=C(Nc1cnc2ccccc2c1)c1cccnc1 | -101*
COc1cccc(C(=O)COc2ccc3c(C)cc(=O)oc3c2)c1 | -106*
CC(C)=C(NC(=O)c1ccccc1)C(=O)N/N=C/c1ccc(O)cc1 | -128*
COc1ccccc1OCCn1nnc2ccccc21 | -101*
COc1ccc2nc(NC(=O)CSc3nnc(C)s3)sc2c1 | -78*
COC(=O)C1=C(C)NC(C)=C(C(=O)OCC(C)C)C1c1ccccc1[N+](=O)[O-] (configuration not stated) | 71
SMILES | aSyn UTR act
Cc1ccc(NC(=O)CNCc2ccccc2Cl)cc1S(=O)(=O)N(C)C | -72*
Cc1ccc(N=Nc2[nH]c3ccccc3c2O)cc1 | -80*
Cc1ccc(N=C/C(C(=O)C(F)(F)F)=C(\O)c2ccco2)cc1Cl | -184*
S=C(c1ccc(-c2ccc(Cl)cc2Cl)o1)N1CCCC1 | -140*
Cc1cc(CN(C)C(=O)c2cc(COc3ccc(C)c(C)c3)on2)on1 | -159*
CSCCC(=O)N1CCC(n2nccc2NC(=O)c2ccc3c(c2)OCO3)CC1 | -84*
c1ccc2c(c1)Cc1cc(CN3CCOCC3)ccc1-2 | -113*
Cc1ccc(CCNC(=O)NC(C)(C)C)cc1 | -94*
Cc1ccc(/C=N/Nc2ccc(Cl)c(C(=O)O)c2)s1 | -153*
CCCOc1ccc(/C(O)=C2/C(=O)C(=O)N(CCCn3ccnc3)C2c2ccc(C)o2)cc1 (configuration not stated) | -76*
C/C(=N\OC(=O)c1ccc(F)cc1)c1sc(-c2ccc(Cl)cc2)nc1C | -211*
Cc1ccc(-n2c(C)cc(C(=O)CSc3nncs3)c2C)cc1 | -172*
CN(c1ccc(O)cc1)S(=O)(=O)c1ccc2ccccc2c1 | -111*
Fc1ccc(Cn2cccc2C2=NC(c3ccccc3)CO2)cc1 (configuration not stated) | -88*
CNC(=O)c1ccc(Nc2nc(-c3ccccc3)nc3ccccc23)cc1 | -90*
O=C(Nc1nccs1)c1cncc(Br)c1 | -145*
O=C(c1ccccc1-c1nc(-c2ccc(Cl)cc2)no1)N1CCCC1 | -251*
S=C(Nc1ccccc1)Nc1ccc2cn[nH]c2c1 | -75*
Cc1cccc(Nc2n[nH]c(C)c2[N+](=O)[O-])c1 | -140*
O=C(Nc1ccc2ccccc2c1)c1cnccn1 | -129*
CCOC(=O)c1sc(/N=C/c2c(O)ccc3ccccc23)cc1C | -73*
COc1ccc(NC(=O)COc2ccc(C)cc2)c([N+](=O)[O-])c1 | -143*
Cn1nc(-c2ccc(N3CCCCC3)c(NC(=O)c3ccco3)c2)c2ccccc2c1=O | 67
CC(=O)c1c(C)[nH]c(C(=O)Nc2ccc(Cl)c(S(=O)(=O)N(C)C)c2)c1C | -174*
COC(=O)CCCNC(=O)CCc1nnc(-c2ccc(-c3ccccc3)cc2)o1 | 77
SMILES | aSyn UTR act
CCC(C)n1ncn(-c2ccc(N3CCN(c4ccc(OCC5COC(Cn6cncn6)(c6ccc(Cl)cc6Cl)O5)cc4)CC3)cc2)c1=O (configuration not stated) | 100
O=C(Cn1c2ccccc2c(=O)c2ccccc21)N/N=C/c1ccc(N2CCCC2)c([N+](=O)[O-])c1 | 111
CC(/C=N/NC(=O)Cc1cccs1)=C\c1ccco1 | -98*
COc1ccccc1NC(=O)c1cnc2n(c1=O)CCS2 | -133*
O=C(COC(=O)c1ccc(-c2nnc(-c3ccccc3)o2)cc1)c1ccccc1 | -126*
Clc1ccc(OCc2nnc(-c3ccccc3Br)o2)c(Cl)c1 | -144*
Cc1nc2ccccc2c(=O)n1NCc1cc(Br)cs1 | -81*
N#C/C(=C/c1ccc(N2CCOCC2)o1)c1ccc(Cl)cc1 | -286*
O=C(COc1ccc(Cl)cc1Cl)NC1CCSC1=O (configuration not stated) | -86*
Cc1ccc(CN2CCN(CC(=O)N/N=C/c3ccccc3F)CC2)cc1 | -63*
CC(CC(=O)Nc1ccc2c(c1)OCCO2)c1ccccc1 (configuration not stated) | -161*
